Z-score and composite z-score data for eight compounds are collected here from PubChem BioAssay.

Activity calls are given as the source filed them. Unless noted, how the calls were made is not given here.

Assay [1] can be described thus: compound effects on lung adenocarcinoma cell viability – A549, calcein-AM fluorescence, 48 h, basal, profiling panel (AID 1162). Further: test concentration not given here. As to conditions: higher = more signal.
A short description of assay [2]: compound effects on differentiated 3T3-L1 adipocyte viability – cell-based, 3T3-L1 adipocytes, calcein-AM fluorescence, 48 h, basal, profiling panel (AID 1163). Further: test concentration not given here. The conditions noted are these: 3T3-L1 adipocytes viability, higher = more signal.
The nature of assay [3]: compound effects on hepatocellular carcinoma cell viability – HepG2, calcein-AM fluorescence, 48 h, basal, profiling panel (AID 1164). Further: test concentration not given here. The conditions noted are these: higher = more signal.
Assay [4] in a line: compound effects on multiple myeloma cell viability – MM1S, calcein-AM fluorescence, 48 h, basal, profiling panel (AID 1165). Further: test concentration not given here. The conditions noted are these: higher = more signal.
Assay [5] can be described thus: calcein-AM signal in unstimulated myeloma cells – cell-based, calcein-AM fluorescence, 48 h, PK04 Diversity Set, profiling panel (AID 1166).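 Further: cells grown under basal conditions without added stimulus; test concentration not given here.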 The conditions noted are these: RPMI8226 myeloma viability, higher = more signal.
The nature of assay [6]: JC-1 mitochondrial signal, unstimulated HepG2 cells – cell-based, JC-1 fluorescence, 24 h, 100 nL compound, profiling panel (AID 1167). Further: test concentration not given here. As to conditions: HepG2 mitochondrial potential, higher = more signal.
Assay [7] in a line: JC-1 mitochondrial signal, unstimulated adipocytes – cell-based, JC-1 fluorescence, 3T3-L1 adipocytes, 24 h, 100 nL compound, profiling panel (AID 1168). Further: test concentration not given here. As to conditions: JC-1 mitochondrial fluorescence, higher = more signal, called active from +8 up or from −8 down.
Assay [8] can be described thus: JC-1 mitochondrial signal, unstimulated myeloma cells – cell-based, JC-1 fluorescence, RPMI8226, 24 h, 100 nL compound, profiling panel (AID 1169). Further: test concentration not given here. As to conditions: JC-1 mitochondrial potential fluorescence, higher = more signal.
A short description of assay [9]: JC-1 mitochondrial signal, unstimulated MM1S myeloma – cell-based, JC-1 fluorescence, 24 h, 100 nL compound, profiling panel (AID 1170). Further: test concentration not given here. As to conditions: MM1S mitochondrial potential, higher = more signal.
A short description of assay [10]: resazurin metabolic signal in A549 cells – cell-based, resazurin fluorescence, 24 h, PK04 Diversity Set, profiling panel (AID 1171). Further: test concentration not given here. As to conditions: A549 viability, higher = more signal, called active from +8 up or from −8 down.
The nature of assay [11]: resazurin metabolic signal in HepG2 cells – cell-based, resazurin fluorescence, 24 h, PK04 Diversity Set, profiling panel (AID 1172). Further: test concentration not given here. As to conditions: HepG2 viability, higher = more signal.
Assay [12] is described as follows: budding yeast growth changes without added modifier – OD600, strain BY4716, 24 h, basal condition, primary screen (AID 1173). The conditions noted are these: S. cerevisiae BY4716 growth, OD600, 24 h; higher = more signal, called active from +8 up or from −8 down.
Assay [13] is described as follows: viability profiling in MM1S myeloma cells – cell-based, resazurin fluorescence, basal, 24 h, PK04 Diversity Set, profiling panel (AID 1174). Further: test concentration not given here. As to conditions: higher = more signal, called active from +8 up or from −8 down.
Assay [14] concerns the target Dihydroorotate dehydrogenase (quinone), mitochondrial (Plasmodium falciparum (isolate 3D7)) (UniProt Q08210). In words: inhibition of P. falciparum DHODH – biochemical, C-terminal His tag, absorbance 600 nm, primary screen (AID 1175).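 Further: recombinant parasite enzyme with a five histidine tag at its C terminus; test concentration not given here.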 As to conditions: PfDHODH enzyme, DCIP absorbance 600 nm; higher = more signal, called active from +8 up or from −8 down.
Assay [15] is described as follows: inhibition of PAO1 biofilm formation – strain PAO1, LB-PBS medium, absorbance 600 nm, primary screen (AID 1176). Further: test concentration not given here. As to conditions: P. aeruginosa PAO1 growth/biofilm, A600, 12 h; higher = more signal.
Assay [16] can be described thus: growth modulation of vineyard yeast isolate – strain RM11-1a, OD600, basal, 24 h, primary screen (AID 1177).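 Further: cultures grown under basal conditions with no added stressor; test concentration not given here.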 The conditions noted are these: S. cerevisiae RM11-1a growth, OD600, 24 h; higher = more signal, called active from +8 up or from −8 down.
Assay [17] can be described thus: growth of efflux-deficient E. coli DRC39 – strain DRC39, OD650, 24 h, E. coli filamentation inducers, primary screen (AID 1178).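 Further: growth measured as culture turbidity by optical density at 650 nm; test concentration not given here.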 The conditions noted are these: E. coli DRC39 acrAB, higher = more signal, called active from +8 up or from −8 down.
Assay [18] can be described thus: growth of efflux-deficient E. coli DRC39 – strain DRC39, OD650, 48 h, E. coli filamentation inducers, primary screen (AID 1179).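 Further: screen aims at cell division blockers that make cells filament.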 The conditions noted are these: E. coli DRC39 delta-acrAB growth, higher = more signal, called active from +8 up or from −8 down.
The nature of assay [19]: viability profiling in RPMI8226 myeloma cells – cell-based, resazurin fluorescence, basal, 24 h, PK04 Diversity Set, profiling panel (AID 1180).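 Further: RPMI8826 multiple myeloma cell line at 5000 cells per well; test concentration not given here.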 The conditions noted are these: higher = more signal. (Resazurin is reduced to fluorescent resorufin, in cell work by metabolically active cells.)
For assay [20], the target named is E3 ubiquitin-protein ligase XIAP (Homo sapiens) (UniProt P98170). Put plainly: small molecules binding XIAP protein – biophysical, small-molecule microarray, fluorescence 635 nm, primary screen (AID 1181).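 Further: score merges 667 nm emission and signal to noise over triplicate slides.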 As to conditions: higher = more signal.
Chain of E3 ubiquitin-protein ligase XIAP (Homo sapiens) (P98170 whole entry, looked up): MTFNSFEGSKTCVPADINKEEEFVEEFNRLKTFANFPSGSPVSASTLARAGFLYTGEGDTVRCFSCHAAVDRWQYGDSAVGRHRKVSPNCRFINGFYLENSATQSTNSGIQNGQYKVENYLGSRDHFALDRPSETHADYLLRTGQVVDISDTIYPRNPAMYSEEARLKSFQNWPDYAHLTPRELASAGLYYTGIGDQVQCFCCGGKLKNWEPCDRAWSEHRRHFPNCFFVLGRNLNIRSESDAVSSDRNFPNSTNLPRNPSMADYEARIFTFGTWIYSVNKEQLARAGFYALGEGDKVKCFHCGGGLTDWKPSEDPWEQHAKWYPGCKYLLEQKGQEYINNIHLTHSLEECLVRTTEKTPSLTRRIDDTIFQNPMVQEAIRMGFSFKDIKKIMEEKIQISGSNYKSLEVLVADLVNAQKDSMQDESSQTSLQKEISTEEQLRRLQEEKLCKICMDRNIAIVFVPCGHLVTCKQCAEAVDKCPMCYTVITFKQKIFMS

Chain of Dihydroorotate dehydrogenase (quinone), mitochondrial (Plasmodium falciparum (isolate 3D7)) (Q08210 whole entry, looked up): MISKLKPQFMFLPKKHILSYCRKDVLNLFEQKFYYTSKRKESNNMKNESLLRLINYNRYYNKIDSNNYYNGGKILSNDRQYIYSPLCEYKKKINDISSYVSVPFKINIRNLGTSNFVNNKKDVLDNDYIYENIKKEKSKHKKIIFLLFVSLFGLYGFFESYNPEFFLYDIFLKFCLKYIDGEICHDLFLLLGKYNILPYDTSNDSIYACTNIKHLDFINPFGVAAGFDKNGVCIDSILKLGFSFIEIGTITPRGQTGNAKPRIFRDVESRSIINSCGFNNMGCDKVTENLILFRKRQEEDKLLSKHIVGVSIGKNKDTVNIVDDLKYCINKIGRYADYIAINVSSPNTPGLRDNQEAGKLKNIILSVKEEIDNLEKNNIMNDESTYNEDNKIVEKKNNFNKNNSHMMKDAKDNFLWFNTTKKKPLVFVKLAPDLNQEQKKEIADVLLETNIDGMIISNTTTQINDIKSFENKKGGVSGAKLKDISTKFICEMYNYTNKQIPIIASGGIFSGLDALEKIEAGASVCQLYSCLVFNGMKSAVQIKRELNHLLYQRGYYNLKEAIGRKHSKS

Take `O=C1OCC=C[C@H]2OC34C=CCN(c5ccc(Cl)cc5)C(=O)[C@H]3N(CCO)C(=O)[C@@H]4[C@@H]12` (stereo not given in full): the z-score was 0.667 in assay [1]; 0.0916 in assay [2]; 0.781 in [3]; 0.0654 in assay [4]; 0.714 in [5]; -0.365 in [6]. The z-score was -0.803 (inactive) in [7]; 0.0649 in [8]; 0.596 in [9]; -0.27 (inactive) in [10]; -0.222 in assay [11]; 0.52 (inactive) in assay [12]. For the same compound, the z-score in [13] was 0.296 (inactive); in assay [15] it was -0.401 (inactive); in [16] it was 0.568 (inactive); in assay [17] it was 0.973 (inactive); in [18], 1 (inactive); in assay [19], 0.825. In addition, the composite z-score in [14] is 0.198 (inactive); in [20], -0.22.

In the case of `COC(=O)[C@@]1(Cc2ccccc2)[C@H]2c3cc(C(=O)N(C)C)n(CCN4CNCC4=O)c3C[C@H]2CN1C(=O)c1ccccc1`, the z-score in assay [1] is 0.134; in assay [2], -0.391; in assay [3] it was 0.0701; in [4] it was 0.0517; in assay [5] it was -0.002; in [6] it was 0.196. Also, the z-score in assay [7] was -0.179 (inactive); in [8] it was -0.874; in assay [9], 1.46; in assay [10] it was 0.293 (inactive); in assay [11], 0.0001; in [12], 1.13 (inactive). In addition, the z-score is -0.473 (inactive) in assay [13]; -0.0703 (inactive) in assay [15]; 0.0591 (inactive) in assay [16]; -0.459 (inactive) in assay [17]; -0.217 (inactive) in assay [18]; 0.432 in [19]. The results for the composite z-score in assay [14] and in assay [20] were 0.0849 (inactive) and 0.404, respectively.

For `COC(=O)c1cn(C[C@@H](Cc2ccccc2)NC(=O)N[C@H](CO)CCc2oc(C(C)=O)c(C(=O)OC)c2C(=O)OC)nn1`, the z-score in assay [1] is -0.282; in assay [2], 0.53; in [3], -0.0248; in assay [4], 0.408; in [5] it was 0.206; in [6] it was 0.629. The z-score in assay [7] is 1.09 (inactive); in assay [8], -0.0706; in assay [9], 0.962; in assay [10] it was 0.0604 (inactive); in assay [11], 0.0852; in [12], -1.3 (inactive). Also, the z-score in assay [13] is 0.438 (inactive); in assay [15], -0.227 (inactive); in [16], -0.504 (inactive); in assay [17], 1.3 (inactive); in assay [18], 0.604 (inactive); in [19], -0.181. Also, the values for the composite z-score in assay [14] and in assay [20] were 0.223 (inactive) and -0.02, respectively.

Regarding `Cc1ccc(S[C@]2(C(=O)NCCCN(C)C)CC(=O)N(C3CCCCC3)[C@@H]2c2ccc(CO)cc2)cc1`, the z-score was 0.242 in [1]; -0.148 in assay [2]; -0.0685 in assay [3]; -1.96 in assay [4]; -0.0053 in [5]; 1.53 in [6]. Further, the z-score in assay [7] is -0.112 (inactive); in [8] it was -0.151; in [9], -0.528; in assay [10], 1.06 (inactive); in assay [11], -0.0347; in assay [12], 0.0406 (inactive). In addition, the z-score was 0.118 (inactive) in assay [13]; 0.236 (inactive) in assay [15]; 1.21 (inactive) in assay [16]; 0.425 (inactive) in assay [17]; 0.509 (inactive) in assay [18]; -0.0763 in assay [19]. In addition, the composite z-score in assay [14] was 0.193 (inactive); in assay [20], -0.0374.

As for `C[N+](C)(C)CCCCCCNC(=O)[C@H]1C[C@H]2C(=O)N[C@@H](Cc3ccccc3)C(=O)N2[C@H]1c1ccc(O)cc1`, the z-score in assay [1] was -0.367; in assay [2] it was -1.42; in assay [3], 0.557; in assay [4], 0.401; in [5] it was 0.757; in [6], -0.216. For the same compound, the z-score was 0.508 (inactive) in assay [7]; 0.21 in assay [8]; -0.79 in assay [9]; -0.0203 (inactive) in assay [10]; -0.324 in assay [11]; 0.119 (inactive) in [12]. The z-score in assay [13] is 0.13 (inactive); in [15], -0.546 (inactive); in assay [16] it was -0.0281 (inactive); in [17], 0.962 (inactive); in assay [18], 1.3 (inactive); in assay [19] it was 0.201. Also, the figures for the composite z-score in assay [14] and in [20] were -0.673 (inactive) and -0.162, respectively.

For the compound `C=C(/C(=C/C[C@H](OC(C)=O)c1ccccc1OCCO)c1cc(C(=O)OC)ccc1OC)C(C)C`, the z-score in assay [1] was -0.297; in assay [2] it was 1.77; in [3], -0.644; in [4] it was -1.2; in [5], -1.75; in assay [6], 1.14. Further, the z-score was 1.16 (inactive) in [7]; 0.0903 in assay [8]; 1.08 in assay [9]; 0.0515 (inactive) in [10]; -0.169 in [11]; -2.2 (inactive) in assay [12]. In addition, the z-score was 0.121 (inactive) in [13]; -0.529 (inactive) in [15]; -0.0703 (inactive) in assay [16]; -0.0536 (inactive) in assay [17]; -0.216 (inactive) in assay [18]; 0.0967 in assay [19]. The figures for the composite z-score in assay [14] and in [20] were -1.96 (inactive) and 0.13, respectively.

For `CO[C@H]1O[C@H](CO)[C@@H](OC(=O)Nc2ccc3c(c2)OCO3)[C@H](OC(=O)c2cc3ccccc3[nH]2)[C@H]1OC(=O)c1cc2ccccc2[nH]1`, the z-score in assay [1] is 0.603; in assay [2], 0.477; in [3] it was 0.463; in [4], -1.98; in assay [5], 1.11; in [6], -2.54. For the same compound, the z-score is 1.27 (inactive) in assay [7]; -0.31 in assay [8]; -1.29 in assay [9]; -3.63 (inactive) in assay [10]; -2.92 in assay [11]; -0.237 (inactive) in assay [12]. The z-score is -3.48 (inactive) in [13]; 0.69 (inactive) in [15]; -0.81 (inactive) in assay [16]; 0.387 (inactive) in [17]; 1.42 (inactive) in assay [18]; -3.84 in assay [19]. For the same compound, the composite z-score in assay [14] is -1.53 (inactive); in assay [20], 0.151.

`CC(C)C(=C=CC[C@H](O)c1cccc(OCCO)c1)C[C@H](O)c1cc(Cl)cc(Cl)c1O`: the z-score in assay [1] was -0.105; in assay [2], -0.903; in assay [3], 0.142; in [4], -1.67; in assay [5] it was 0.205; in [6] it was 0.00345. Besides, the z-score was 0.375 (inactive) in assay [7]; -0.527 in assay [8]; -0.826 in assay [9]; 1.01 (inactive) in assay [10]; 0.84 in [11]; -4.38 (inactive) in assay [12]. Moreover, the z-score in assay [13] is 0.0849 (inactive); in [15] it was 0.33 (inactive); in assay [16] it was 0.233 (inactive); in assay [17] it was 0.889 (inactive); in assay [18], 0.709 (inactive); in [19], 1.61. Further, the composite z-score in assay [14] is -0.0151 (inactive); in assay [20] it was -0.16.
